# Measurements from the antibiotic and cytotoxicity screens of Wong et al. (2023).
# About 3,300 (8.5%) of roughly 39,000 compounds were called active. This is one part of a sample in which actives are shown more often than they occur.
# Tested on: HepG2
# Assay: cytotoxicity call (relative viability < 0.9)
# Conditions: 10 µM
row,Compound,cytotoxicity call
1,COc1ccc(NC(=O)Nc2ccc3c(c2)C(=O)N([C@H](C)CO)C[C@H](C)[C@@H](CN(C)S(=O)(=O)c2ccccc2)OCCCC[C@@H](C)O3)cc1,inactive
2,CC(C)NC(=O)Nc1ccc2c(c1)CC(=O)N([C@@H](C)CO)C[C@H](C)[C@@H](CN(C)Cc1ccc(-c3ccccc3)cc1)O2,active
3,C[C@@H]1CN([C@@H](C)CO)C(=O)c2cc(NC(=O)Cc3ccccc3)ccc2O[C@@H](C)CCCCO[C@@H]1CN(C)S(=O)(=O)c1ccc(Cl)cc1,inactive
4,CS(=O)(=O)Nc1ccc2c(c1)[C@@H]1C[C@@H](CC(=O)NCc3ccc(-c4ccccc4)cc3)O[C@@H](CO)[C@@H]1O2,inactive
5,COc1ccc(NC(=O)N(C)C[C@H]2OCCCC[C@H](C)Oc3ccc(NS(=O)(=O)c4c(C)noc4C)cc3C(=O)N([C@@H](C)CO)C[C@@H]2C)cc1,inactive
6,CC(C)NCC(O)COc1cccc2[nH]c3ccccc3c12 (configuration not stated),active
7,Cc1noc(C)c1NC(=O)Nc1ccc2c(c1)C(=O)N([C@H](C)CO)C[C@@H](C)[C@@H](CN(C)Cc1ccc(C(F)(F)F)cc1)OCCCC[C@@H](C)O2,inactive
8,Cc1ccc(S(=O)(=O)Nc2cccc3c2O[C@@H](CN(C)S(=O)(=O)c2ccccc2)[C@H](C)CN([C@H](C)CO)C3=O)cc1,inactive
9,C[C@@H]1CCCCO[C@H](CN(C)Cc2ccc(C(F)(F)F)cc2)[C@H](C)CN([C@H](C)CO)C(=O)c2cc(NC(=O)Cc3ccccc3)ccc2O1,active
10,C[C@@H]1CN([C@@H](C)CO)C(=O)CCCn2cc(nn2)CO[C@H]1CN(C)C(=O)Nc1ccnc(N2CCOCC2)c1,inactive
11,COc1ccc(S(=O)(=O)N(C)C[C@H]2Oc3ccc(NS(=O)(=O)c4c(C)noc4C)cc3C(=O)N([C@H](C)CO)C[C@@H]2C)cc1,inactive
12,CC(C)CS(=O)(=O)N1C[C@H]2C[C@H](C(=O)N3CCOCC3)[C@@H](C1)O2,inactive
13,C[C@H]1CN([C@@H](C)CO)C(=O)c2cc(NC(=O)CCN3CCOCC3)ccc2O[C@@H]1CN(C)CC1CCCCC1,inactive
14,O=C1c2ccccc2-c2nc(-c3ccccc3)cc3cccc1c23,inactive
15,CO[C@H]1CN(C(=O)c2ccnnc2)[C@H]2COC[C@@H]12,inactive
16,CNC1CCC(c2ccc(Cl)c(Cl)c2)c2ccccc21.Cl (configuration not stated),active
17,C[C@@H]1CN([C@H](C)CO)C(=O)c2c(c3ccccc3n2C)-c2ccccc2CO[C@@H]1CN(C)C(=O)Nc1ccc(F)cc1,inactive
18,C[C@@H]1CN([C@@H](C)CO)C(=O)c2cc(NC(=O)Cn3cnnn3)ccc2O[C@H]1CN(C)S(=O)(=O)c1cn(C)cn1,inactive
19,C[C@H](CO)N1C[C@H](C)[C@H](CN(C)S(C)(=O)=O)Oc2c(cccc2N(C)C)C1=O,inactive
20,C[C@H](CO)N1C[C@H](C)[C@@H](CN(C)C(=O)NC2CCCCC2)OCCCC[C@H](C)Oc2ccc(NC(=O)CCC(F)(F)F)cc2C1=O,inactive

row,Compound,cytotoxicity call
1,C[C@H]1CN([C@@H](C)CO)C(=O)c2cccc(NC(=O)C3CC3)c2O[C@H]1CN(C)S(=O)(=O)c1ccccc1,inactive
2,Cn1c(=O)c2c(ncn2CCNC2=NCCC2)n(C)c1=O,inactive
3,Cc1noc(C)c1S(=O)(=O)N(C)C[C@@H]1Oc2ccc(NC(=O)NC(C)C)cc2CC(=O)N([C@@H](C)CO)C[C@H]1C,inactive
4,C[C@@H]1CN([C@H](C)CO)C(=O)Cc2cc(NC(=O)Nc3ccc(C(F)(F)F)cc3)ccc2O[C@H]1CN(C)C(=O)Nc1ccc2c(c1)OCO2,inactive
5,C[C@@H]1CCCCO[C@H](CN(C)CC2CC2)[C@@H](C)CN([C@H](C)CO)C(=O)c2cc(NC(=O)Nc3ccccc3)ccc2O1,inactive
6,CC(C)NCC(O)c1ccc(O)c(O)c1.Cl (configuration not stated),active
7,C[C@@H]1CN([C@H](C)CO)C(=O)c2cc(NC(=O)Cc3ccccc3)ccc2O[C@@H](C)CCCCO[C@@H]1CN(C)S(=O)(=O)c1ccc(F)cc1,inactive
8,COc1ccc(NC(=O)Nc2ccc3c(c2)C(=O)N([C@H](C)CO)C[C@@H](C)[C@@H](CN(C)Cc2ccccc2)OCCCC[C@H](C)O3)cc1,inactive
9,CNCc1nc(C)no1,inactive
10,O=C(C[C@@H]1CC=CCCC(=O)OC[C@@H](Cc2c[nH]c3ccccc23)NC1=O)N[C@H](CO)Cc1ccccc1,inactive
11,C[C@@H]1CCCCO[C@H](CN(C)S(=O)(=O)c2cccs2)[C@H](C)CN([C@H](C)CO)C(=O)c2cc(NC(=O)Nc3ccc(F)cc3)ccc2O1,active
12,C[C@H](CO)N1C[C@H](C)[C@@H](CN(C)C(=O)NC2CCCCC2)Oc2ccc(NS(C)(=O)=O)cc2CC1=O,inactive
13,Cc1ccc(S(=O)(=O)Nc2ccc3c(c2)C(=O)N([C@H](C)CO)C[C@H](C)[C@H](CN(C)C(=O)Nc2ccc4c(c2)OCO4)OCCCC[C@H](C)O3)cc1,active
14,C[N+](C)(C)CCCCCC[N+](C)(C)C.[Br-].[Br-],inactive
15,C[C@H](NC(=O)N(C)C[C@H]1OCc2ccccc2-c2ccccc2C(=O)N([C@H](C)CO)C[C@@H]1C)c1ccccc1,inactive
16,O=C(C[C@@H]1CC[C@@H]2[C@H](COC[C@H](O)CN2S(=O)(=O)c2ccc(Cl)cc2)O1)N[C@@H]1CCN(Cc2ccccc2)C1,active
17,Cc1ccc(S(=O)(=O)Nc2ccc3c(c2)C(=O)N([C@@H](C)CO)C[C@@H](C)[C@H](CN(C)S(=O)(=O)c2ccc(Cl)cc2)OCCCC[C@@H](C)O3)cc1,inactive
18,CC(=O)N(C)C1(c2ccccc2)CCN(CCC[C@]2(c3ccc(Cl)c(Cl)c3)CCCN(C(=O)c3ccccc3)C2)CC1,active
19,C[C@H]1CN([C@@H](C)CO)C(=O)c2cccc(NC(=O)c3ccc(-c4nccs4)cc3)c2O[C@H]1CN(C)Cc1ccc(-c2ccccc2)cc1,inactive
20,C[C@H]1CCCCO[C@H](CN(C)S(=O)(=O)c2ccc(Cl)cc2)[C@@H](C)CN([C@@H](C)CO)C(=O)c2cc(NC(=O)Nc3ccc4c(c3)OCO4)ccc2O1,active

row,Compound,cytotoxicity call
1,C[C@@H]1CN([C@H](C)CO)S(=O)(=O)c2ccc(C3=CCCCC3)cc2O[C@H]1CN(C)S(=O)(=O)c1cn(C)cn1,inactive
2,Cc1ccc(S(=O)(=O)N(C)C[C@H]2Oc3ccc(NC(=O)Nc4ccc(C(F)(F)F)cc4)cc3CC(=O)N([C@H](C)CO)C[C@@H]2C)cc1,inactive
3,C[C@@H]1CCCCO[C@H](CN(C)S(=O)(=O)c2ccccc2)[C@@H](C)CN([C@@H](C)CO)C(=O)c2cc(NC(=O)Nc3cccc4ccccc34)ccc2O1,inactive
4,C[C@H](CO)N1C[C@H](C)[C@H](CN(C)Cc2ccc(-c3ccccc3)cc2)Oc2ccc(NC(=O)Nc3ccc(F)cc3)cc2CC1=O,active
5,COc1ccc(S(=O)(=O)Nc2cccc3c2O[C@@H](CN(C)C(=O)NC(C)C)[C@H](C)CN([C@@H](C)CO)C3=O)cc1,inactive
6,Cc1cc(N)c2ccccc2[n+]1CCCCCCCCCC[n+]1c(C)cc(N)c2ccccc21.[Cl-].[Cl-],active
7,Cn1cnc2c1c(=O)[nH]c(=O)n2C,inactive
8,Nc1ncnc2c1ncn2C1OC(COP(=O)(O)O)C(O)C1O (configuration not stated),inactive
9,C[C@H]1CN([C@@H](C)CO)C(=O)Cc2cc(NC(=O)C3CC3)ccc2O[C@@H]1CN(C)S(=O)(=O)c1ccccc1,inactive
10,C[C@@H]1CN([C@@H](C)CO)C(=O)c2cc(NC(=O)Cn3cnnn3)ccc2O[C@@H]1CN(C)S(C)(=O)=O,inactive
11,C[C@H]1CN([C@@H](C)CO)C(=O)c2cccc(NC(=O)Nc3ccc(F)cc3)c2O[C@H]1CN(C)Cc1ccc(Cl)c(Cl)c1,inactive
12,CNC(=O)C(=O)NCCc1c[nH]c2ccccc12,inactive
13,CCOC(=O)c1nonc1N,inactive
14,C=C(C(=O)O)[C@@H](CCCCCCOC(=O)C(=O)OCCCCCC[C@@H](C(=C)C(=O)O)C(=O)O)C(=O)O,inactive
15,C[C@H](CO)N1C[C@H](C)[C@H](CN(C)Cc2ccc(Oc3ccccc3)cc2)Oc2c(NC(=O)CCCCCC(=O)Nc3ccccc3N)cccc2C1=O,inactive
16,C[C@H](CO)N1C[C@H](C)[C@H](CN(C)Cc2ccc(C(F)(F)F)cc2)Oc2c(NC(=O)Nc3ccc4c(c3)OCO4)cccc2C1=O,inactive
17,COc1ccc(NC(=O)Nc2ccc3c(c2)C(=O)N([C@@H](C)CO)C[C@H](C)[C@H](CN(C)Cc2ccc(C(F)(F)F)cc2)O3)cc1,inactive
18,COc1cccc(-c2ccc3c(c2)O[C@@H](CN(C)C(=O)C2CCC2)[C@@H](C)CN([C@H](C)CO)S3(=O)=O)c1,inactive
19,Cc1ccc(S(=O)(=O)N(C)C[C@@H]2OCCCC[C@@H](C)Oc3ccc(NC(=O)c4ccccc4)cc3C(=O)N([C@@H](C)CO)C[C@@H]2C)cc1,inactive
20,CC(C)(C)NCC(O)c1cc(O)cc(O)c1.O=S(=O)(O)O (configuration not stated),inactive
